Reference: PubChem BioAssay AID2241 (Broad Institute, 2010)
In all, about 21,000 compounds went through this assay and about 110 (0.52%) were called active. This is one part of a sample in which actives are shown more often than they occur.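 Rule for the calls: active = most replicate scores above 10, or exactly half above 10 with mean activity above 10; inconclusive = mean activity below 10 while half the replicates exceed 10; inactive = most replicate scores below 10.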

Assay: caspase activation in A1-primed MEFs – cell-based, CaspaseGlo luminescence, A1 inhibitor project, primary screen (AID 2241);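 note: effector caspase 3 and 7 activity cleaving a DEVD luciferin substrate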
Conditions: MEF A1-2A-BIM cells, caspase-Glo luminescence, 3 h; active compounds read high; percent of clofoctol signal, DMSO as zero; concentration not given here

SMILES | caspase activation
CN[C@@H]1C[C@H]2O[C@@](C)([C@@H]1OC)n1c3ccccc3c3c4c(c5c6ccccc6n2c5c31)C(=O)NC4 | 81% (active)
CC1N=C(c2ccccc2)c2ccccc2N(CCCOc2ccc(F)cc2)C1=O (stereo not given) | -0.726% (inactive)
CCN(CC)C(=O)c1ccc(N(Cc2ccccc2Cl)S(C)(=O)=O)cc1 | -0.556% (inactive)
C[C@H]1O[C@@H](O[C@H]2CC[C@]3(CO)C4CC[C@]5(C)[C@@H](C6=CC(=O)OC6)CC[C@]5(O)[C@@H]4CC[C@H]3C2)[C@H](O)[C@H](O)[C@@H]1O[C@@H]1O[C@H](CO)[C@@H](O)[C@H](O)[C@H]1O (stereo not given in full) | -0.142% (inactive)
Cc1ccc(CSc2nnc(OC(=O)N(C)C)n2-c2cccc(Cl)c2)cc1 | -0.0343% (inactive)
